Test results: PubChem BioAssay (Tox21)
“And” between values parts separate entries of the source, which are not always exact repeats. Identical values can stand only once. Inconclusive results are not listed. A call without a number means that no potency is given here. The source holds several records for some structures; these can differ, active in one and inactive in another. The source made the active and inactive calls. Unless noted, calls come from the whole dose curve.

How the values were obtained:
[1] = Nuclear factor erythroid 2-related factor 2/antioxidant responsive element (Nrf2/ARE) small molecule agonists: qHTS cell viability counter screen in human keratinocytes (AID 1919968; active = well fitted curve in the direction sought with a large enough effect in the repeat runs; an effect the other way counts as inactive or inconclusive; note: nearly all actives have a fitted effect of over 55% in size; note: potency is the fitted concentration of half-maximal effect)
Outline: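 Measured as CellTiter-Fluor fluorescence, this readout tracks cytotoxicity in the same wells as the ARE-luciferase screen. HaCaT reporter cells (1,500/well) received compounds after a 5 h pre-incubation and were exposed for 23 h.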

[2] = Nuclear factor erythroid 2-related factor 2/antioxidant responsive element (Nrf2/ARE) small molecule agonists: luciferase reporter gene qHTS assay in human keratinocytes (AID 1919969); note: nearly all actives have a fitted effect of over 35% in size; note: potency is the fitted concentration of half-maximal effect
[3] = molecular target: Gonadotropin-releasing hormone receptor (Homo sapiens) (UniProt P30968); test: Human gonadotropin-releasing hormone receptor (GnRHR) small molecule agonists, calcium flux assay in GnRHR-HEK293 cells (AID 1920063); note: nearly all actives have a fitted effect of over 35% in size
Outline: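 Fluorescence kinetics (480 nm excitation, 540 nm emission; 3 min, 1 s steps) report calcium mobilisation in human GnRHR-HEK293 cells in agonist mode. Dye incubation: 1 h, 37 C.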

[4] = molecular target: KiSS-1 receptor (Homo sapiens) (UniProt Q969F8); test: Human kisspeptin (KISS1R) small molecule agonists, calcium flux assay in KISS1R-HEK293 cells (AID 1920064; active = well fitted curve in the direction sought with a large enough effect in the repeat runs; an effect the other way counts as inactive or inconclusive)
Outline: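 Measures KISS1R agonism through calcium-sensitive dye fluorescence in stably transfected HEK293 cells, read for 3 min after pin-tool compound delivery; 15-point titrations in triplicate.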

[5] = G protein-coupled receptor (GPCR) small molecule agonists, calcium flux assay: HEK293 wild type cell line counter screen (AID 1920065)
Outline: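 Readout: fluorescence at 480 nm excitation/540 nm emission, sampled at 1 s intervals for 3 min. Cells had been cultured 18 h, then dye-loaded 1 h at 37 C before compound or ATP addition.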

[6] = p53 small molecule agonists, cell-based qHTS assay with human liver microsomes: qHTS cell viability counter screen (AID 1963579); note: nearly all actives have a fitted effect of over 45% in size; note: potency is the fitted concentration of half-maximal effect
Outline: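 Cytotoxicity counter screen: p53RE-bla, 4,000 cells/well; 5 h settle, 37 C/5% CO2; cpd + HLM 0.5 mg/mL + NADPH 0.5 mg/mL (final); 16 h, 37 C; CellTiter-Glo, 30 min RT, luminescence.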

[7] = p53 small molecule agonists, cell-based qHTS assay with rat liver microsomes: qHTS cell viability counter screen (AID 1963580); note: nearly all actives have a fitted effect of over 45% in size; note: potency is the fitted concentration of half-maximal effect
Outline: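 In HCT-116 cells carrying a p53 response element-bla reporter, compounds were metabolically activated in situ by rat liver microsomes with NADPH over 16 h. Cell ATP content then served as the cytotoxicity measure.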

[8] = p53 small molecule agonists, cell-based qHTS assay: qHTS cell viability counter screen (AID 1963581); note: nearly all actives have a fitted effect of over 45% in size; note: potency is the fitted concentration of half-maximal effect
Outline: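 In the same plates used for the p53 bla reporter, HCT-116 cells given compounds for 16 h at 37 C received CellTiter-Glo; luminescence was recorded 30 min later at room temperature.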

[9] = molecular target: Beta-2 adrenergic receptor (Homo sapiens) (UniProt P07550); test: Adrenergic beta2 receptor (ADRB2) small molecule antagonists, cell-based qHTS assay (AID 1963592); note: series mostly up to about 92 µM; nearly all actives have a fitted effect of over 50% in size
Outline: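 Cells (CHO, stable ADRB2 overexpression) incubated 18-20hr at 37C; compounds added from DMSO; agonist mix (1nM isoproterenol, 100uM IBMX, 25uM Ro-20-1724) added; 0.5hr RT; d2-cAMP and anti-cAMP-cryptate added; 1hr RT; 665/615 nm read.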

[10] = molecular target: Beta-2 adrenergic receptor (Homo sapiens) (UniProt P07550); test: Adrenergic beta2 receptor (ADRB2) small molecule agonists, cell-based qHTS assay (AID 1963593);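 note: CHO cells stably overexpressing human ADRB2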
Outline: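 CHO cells stably over-expressing ADRB2 were plated overnight at 37C, then dosed with compounds plus a stimulation mix containing 100uM IBMX and 25uM Ro-20-1724 for 0.5hr at room temperature. cAMP was measured by HTRF competition, 1hr.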

[11] = molecular target: D(2) dopamine receptor (Homo sapiens) (UniProt P14416); test: Dopamine D2 receptor (DRD2) small molecule agonists, cell-based qHTS assay (AID 1963594); note: nearly all actives have a fitted effect of over 35% in size
Outline: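 HEK293 cells stably expressing DRD2 were cultured 24 h at 37 C, then given Ro20-1724 (0.1 mM final) and compounds for 10 min at room temperature. NKH477 (200nM) was then added for 30 min. cAMP was read by HTRF.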

[12] = molecular target: 5-hydroxytryptamine receptor 2A (Homo sapiens) (UniProt P28223); test: 5-hydroxytryptamine receptor 2A (HTR2A) small molecule antagonists, cell-based qHTS assay (AID 1963586); note: nearly all actives have a fitted effect of over 45% in size
Outline: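 Antagonist-mode intracellular calcium assay: DOI (4 nM) added after 5 min compound pre-incubation at room temperature to dye-loaded HTR2A-CHO cells. Fluorescence followed for 3 min, sampled every second.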

[13] = molecular target: 5-hydroxytryptamine receptor 2A (Homo sapiens) (UniProt P28223); test: 5-hydroxytryptamine receptor 2A (HTR2A) small molecule agonists, cell-based qHTS assay (AID 1963587); note: nearly all actives have a fitted effect of over 30% in size
Outline: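 HTR2A-CHO cells, plated 18 h at 37 C/5% CO2, dye-loaded 1 h at 37 C; compounds in DMSO added by pin tool (agonist mode). Intracellular calcium flux read as kinetic fluorescence on FDSS over 2 min at 1 s intervals.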

[14] = molecular target: Muscarinic acetylcholine receptor M1 (Homo sapiens) (UniProt P11229); test: Cholinergic receptor muscarinic 1 (CHRM1) small molecule antagonists, cell-based qHTS assay (AID 1963588); note: nearly all actives have a fitted effect of over 40% in size
Outline: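 CHRM1-CHO calcium-flux assay, antagonist mode. Cells were seeded 18 h, dye-loaded 1 h at 37 C and given compound for 5 min at RT, then acetylcholine was added at 50nM. FDSS fluorescence was read 3 min; 15 concentrations, three runs.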

[15] = molecular target: Muscarinic acetylcholine receptor M1 (Homo sapiens) (UniProt P11229); test: Cholinergic receptor muscarinic 1 (CHRM1) small molecule agonists, cell-based qHTS assay (AID 1963589); note: nearly all actives have a fitted effect of over 35% in size
Outline: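 Each compound was tested at 15 concentrations across three independent runs on dye-loaded CHO cells stably expressing human CHRM1, reading intracellular calcium fluorescence kinetically at 1 sec intervals.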

[16] = cAMP Responsive Elements (CRE) small molecule agonists, cell-based qHTS assay (AID 1963590)
Outline: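 Cell line: CRE-bla HEK 293T; medium DMEM/10% dialyzed FBS/0.1 mM NEAA/1 mM pyruvate/25 mM HEPES; 3 h compound exposure; beta-lactamase FRET readout after 2 h substrate loading at RT.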

[17] = cAMP Responsive Elements (CRE) small molecule antagonists, cell-based qHTS assay (AID 1963591; active = well fitted inhibition curve with a large enough effect in the signal ratio in the repeat runs, not every such curve was filed as active; the % refers to the signal ratio)
Outline: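 Inhibition of NKH477-driven (0.25 uM final) CRE-beta-lactamase signal in HEK293T cells, 3 h compound exposure at 37 °C, detected by FRET substrate fluorescence.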

[18] = molecular target: D(2) dopamine receptor (Homo sapiens) (UniProt P14416); test: Dopamine D2 receptor (DRD2) small molecule antagonists, cell-based qHTS assay (AID 1963595; active = well fitted inhibition curve with a large enough effect in the signal ratio in the repeat runs, with a control signal flat; the % refers to the signal ratio)
Outline: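 HTRF cAMP read-out at 665 and 620 nm emission (340 nm excitation). Antagonist mode: compounds were tested against 12 nM quinpirole in DRD2-HEK293 cells, with 200 nM NKH477 raising cAMP and 0.1 mM Ro20-1724 blocking its breakdown.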

[19] = p53 small molecule agonists, cell-based qHTS assay (AID 1963582; active = well fitted activation curve with a large enough effect in the signal ratio in the repeat runs, not every such curve was filed as active; the % refers to the signal ratio)
Outline: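 Compounds are pin-transferred in DMSO onto p53RE-bla cells and incubated 16 h at 37 C. The B/G FRET beta-lactamase substrate is then applied for 2 h at RT and fluorescence recorded.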

Chain of KiSS-1 receptor (Homo sapiens) (Q969F8 whole entry, looked up): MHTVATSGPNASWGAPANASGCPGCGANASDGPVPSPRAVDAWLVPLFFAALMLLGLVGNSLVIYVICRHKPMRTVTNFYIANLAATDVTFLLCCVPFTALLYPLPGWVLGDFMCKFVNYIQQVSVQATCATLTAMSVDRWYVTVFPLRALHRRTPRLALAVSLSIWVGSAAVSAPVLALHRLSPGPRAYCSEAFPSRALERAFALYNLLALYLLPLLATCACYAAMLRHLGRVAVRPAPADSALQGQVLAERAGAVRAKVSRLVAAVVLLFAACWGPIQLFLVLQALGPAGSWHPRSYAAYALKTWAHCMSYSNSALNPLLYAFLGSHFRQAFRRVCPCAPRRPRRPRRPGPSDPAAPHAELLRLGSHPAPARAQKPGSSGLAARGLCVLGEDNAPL
Chain of D(2) dopamine receptor (Homo sapiens) (P14416 whole entry, looked up): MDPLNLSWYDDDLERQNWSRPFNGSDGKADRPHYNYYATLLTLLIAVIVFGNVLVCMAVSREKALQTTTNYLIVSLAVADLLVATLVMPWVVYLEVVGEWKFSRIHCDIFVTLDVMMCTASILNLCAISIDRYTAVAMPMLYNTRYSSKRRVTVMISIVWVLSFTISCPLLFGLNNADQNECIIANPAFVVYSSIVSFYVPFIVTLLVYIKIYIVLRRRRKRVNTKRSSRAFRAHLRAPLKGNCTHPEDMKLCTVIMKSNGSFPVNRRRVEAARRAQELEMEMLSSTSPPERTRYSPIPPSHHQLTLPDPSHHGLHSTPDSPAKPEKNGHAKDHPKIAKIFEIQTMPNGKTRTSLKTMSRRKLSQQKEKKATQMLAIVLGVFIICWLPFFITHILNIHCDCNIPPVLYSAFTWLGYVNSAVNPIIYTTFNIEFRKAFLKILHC
Chain of 5-hydroxytryptamine receptor 2A (Homo sapiens) (P28223 whole entry, looked up): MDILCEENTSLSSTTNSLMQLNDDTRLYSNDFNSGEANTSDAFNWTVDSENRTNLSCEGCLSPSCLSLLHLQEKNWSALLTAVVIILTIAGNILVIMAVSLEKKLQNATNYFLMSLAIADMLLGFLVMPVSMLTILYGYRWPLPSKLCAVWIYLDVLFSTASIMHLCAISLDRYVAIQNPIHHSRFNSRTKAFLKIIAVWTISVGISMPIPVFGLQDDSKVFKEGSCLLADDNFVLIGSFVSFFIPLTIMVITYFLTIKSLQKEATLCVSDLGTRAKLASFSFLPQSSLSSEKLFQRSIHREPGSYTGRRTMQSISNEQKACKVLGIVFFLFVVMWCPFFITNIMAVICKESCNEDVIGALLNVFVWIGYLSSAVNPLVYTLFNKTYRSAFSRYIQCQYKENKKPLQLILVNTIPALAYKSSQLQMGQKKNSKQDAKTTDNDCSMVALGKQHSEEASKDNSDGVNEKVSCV
Chain of Muscarinic acetylcholine receptor M1 (Homo sapiens) (P11229 whole entry, looked up): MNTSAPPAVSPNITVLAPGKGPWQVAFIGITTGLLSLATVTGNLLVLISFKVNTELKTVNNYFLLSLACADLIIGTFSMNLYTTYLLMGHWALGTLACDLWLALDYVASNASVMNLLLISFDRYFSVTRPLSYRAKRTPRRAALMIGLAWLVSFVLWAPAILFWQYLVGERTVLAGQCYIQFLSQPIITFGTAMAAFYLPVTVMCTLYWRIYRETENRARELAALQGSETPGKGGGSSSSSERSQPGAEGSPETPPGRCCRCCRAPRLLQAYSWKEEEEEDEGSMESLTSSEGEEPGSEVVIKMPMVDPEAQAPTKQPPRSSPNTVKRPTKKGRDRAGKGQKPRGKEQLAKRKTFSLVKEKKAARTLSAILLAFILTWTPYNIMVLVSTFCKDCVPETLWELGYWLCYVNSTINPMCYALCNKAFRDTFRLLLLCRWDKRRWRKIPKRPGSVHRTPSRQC
Chain of Beta-2 adrenergic receptor (Homo sapiens) (P07550 whole entry, looked up): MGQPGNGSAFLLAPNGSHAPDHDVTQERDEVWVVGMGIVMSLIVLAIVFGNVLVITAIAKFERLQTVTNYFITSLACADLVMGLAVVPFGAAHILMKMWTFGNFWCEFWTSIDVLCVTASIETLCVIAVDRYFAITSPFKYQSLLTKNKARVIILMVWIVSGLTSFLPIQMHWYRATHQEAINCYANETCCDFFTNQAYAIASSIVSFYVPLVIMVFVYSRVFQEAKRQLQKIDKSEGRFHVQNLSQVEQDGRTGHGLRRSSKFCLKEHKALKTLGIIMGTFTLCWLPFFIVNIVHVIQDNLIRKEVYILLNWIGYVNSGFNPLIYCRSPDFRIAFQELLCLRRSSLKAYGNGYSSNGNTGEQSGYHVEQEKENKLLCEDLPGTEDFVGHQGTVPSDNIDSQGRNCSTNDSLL
Chain of Gonadotropin-releasing hormone receptor (Homo sapiens) (P30968 whole entry, looked up): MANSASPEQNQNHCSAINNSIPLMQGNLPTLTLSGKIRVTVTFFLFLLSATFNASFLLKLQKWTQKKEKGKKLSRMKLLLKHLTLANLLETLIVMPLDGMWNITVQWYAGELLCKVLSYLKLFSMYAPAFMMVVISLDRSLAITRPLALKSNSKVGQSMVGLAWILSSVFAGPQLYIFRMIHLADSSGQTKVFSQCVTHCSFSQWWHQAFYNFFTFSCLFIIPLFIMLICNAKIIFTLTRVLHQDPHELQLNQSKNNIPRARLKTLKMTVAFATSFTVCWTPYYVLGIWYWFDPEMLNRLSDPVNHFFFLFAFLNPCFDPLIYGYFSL

| SMILES | Potency [1] | Potency [2] | Potency [3] | Potency [4] | Potency [5] | Potency [6] | Potency [7] | Potency [8] | Potency [9] | Potency [10] | Potency [11] | Potency [12] | Potency [13] | Potency [14] | Potency [15] | Potency [16] | Potency [17] | Potency [18] | Potency [19] |
| --- | --- | --- | --- | --- | --- | --- | --- | --- | --- | --- | --- | --- | --- | --- | --- | --- | --- | --- | --- |
| C[C@@H]1O[C@@H](O[C@H]2C[C@@H](O)[C@]3(CO)[C@H]4[C@H](O)C[C@]5(C)[C@@H](C6=CC(=O)OC6)CC[C@]5(O)[C@@H]4CC[C@]3(O)C2)[C@H](O)[C@H](O)[C@H]1O | 730 nM (active) and 1.06 µM (active) | 163 nM (active) and 211 nM (active) | inactive | inactive | inactive | 68.8 nM (active) and inactive | 112 nM (active) | 126 nM (active) | inactive | inactive | inactive |  |  |  |  |  |  |  |  |
| CC(C)=C[C@@H]1[C@@H](C(=O)OCc2coc(Cc3ccccc3)c2)C1(C)C | inactive | inactive | inactive | inactive | inactive | inactive | inactive | inactive | inactive | inactive | inactive | inactive | inactive | inactive | inactive | inactive | inactive | inactive |  |
| CCNCC | inactive | inactive | inactive | inactive | inactive | inactive | inactive | inactive | inactive | inactive | inactive | inactive | inactive | inactive | inactive | inactive | inactive | inactive |  |
| CCC1(c2ccc(N)cc2)CCC(=O)NC1=O (stereo unspecified) | inactive | inactive | inactive | inactive | inactive | inactive | inactive | inactive | inactive |  | inactive |  |  |  |  | inactive | inactive | inactive |  |
| N#CC(Br)Br | inactive | inactive | inactive | inactive | inactive | inactive | inactive | inactive | inactive | inactive | inactive | inactive | inactive | inactive | inactive | inactive | inactive | inactive |  |
| N#Cc1cccnc1 | inactive | inactive | inactive | inactive | inactive | inactive | inactive | inactive | inactive |  | inactive | inactive | inactive | inactive | inactive | inactive | inactive | inactive |  |
| O=C(O)COc1cc(Cl)c(Cl)cc1Cl | inactive | inactive | inactive | inactive | inactive | inactive | inactive | inactive | inactive |  | inactive |  | inactive | inactive | inactive |  |  |  |  |
| O=[N+]([O-])c1ccc(CBr)cc1 | inactive | inactive | inactive | inactive | inactive | inactive | inactive |  | inactive | inactive | inactive | inactive | inactive | inactive | inactive | inactive | inactive | inactive | inactive |
